# Records with an inconclusive call do not appear. Calls of active or inactive are those of the source. The calls were made as follows: active = hit-call score of the fitted dose curve at least 0.9, where 1 is the maximum; inconclusive = response in the unintended direction; inactive = score below 0.9.
# Read-out: Cytochrome P450 2B6 (Homo sapiens) (UniProt P20813)
# Assay: CLD_CYP2B6_6hr: CellzDirect (CLD) Gene Expression Assay for xenobiotic metabolism (CYP2B6) at 6 hours (AID 2283677);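 also: actives raise CYP2B6 transcript above DMSO baseline so AC50 marks an inducer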
# Experimental: CLD_6hr is a cell-based, multiplexed-readout assay that uses hepatocyte, a human liver primary cell, with measurements taken at 6 hours after chemical dosing in a 96-well plate.CLD_CYP2B6_6hr is one of 16 assay component(s) measured or calculated from the CLD_6hr assay. It is designed to make measurements of mRNA induction, a form of inducible reporter, as detected with chemiluminescence signals by Quantitative Nuclease Protection Assay (qNPA) technology.Data from the assay component CLD_CYP2B6_6hr was analyzed at the endpoint, CLD_CYP2B6_6hr, in the positive analysis fitting direction relative to DMSO as the negative control and baseline of activity. Using a type of inducible reporter, gain-of-signal activity can be used to understand changes in the reporter gene as they relate to the gene CYP2B6. Furthermore, this assay endpoint can be referred to as a primary readout. To generalize the intended target to other relatable targets, this assay endpoint is annotated to the cyp intended target family, where subfamily is xenobiotic metabolism.
# Human hepatocyte cultures were treated daily for two consecutive days with fresh dosing solutions containing appropriate concentrations of the 320 ToxCast chemicals (chemical identities were blinded to CellzDirect and other ToxCast collaborators), vehicle control (0.2% DMSO), and positive control inducers as summarized in Table 1. Due to the large number of treatment groups and chemicals examined, the ToxCast chemicals were divided into two groups (spanning two independent cultures of hepatocytes from separate donor preparations (Hu778: ToxCast plates 1 and 2; Hu776: ToxCast plates 3 and 4). Each preparation of human hepatocyte cultures was treated with respective vehicle control, medium only control, set of six positive controls/reference chemicals for the five hepatic receptor pathways, and a subset of eight of the ToxCast chemicals (indoxacarb, pyrithiobac-sodium, norflurazon, cyhalofop-butyl, methomyl, thiram, acetochlor, and propiconazole). These replicate data, coupled with internal replicates designed within the blinded ToxCast chemical library, provided additional data to evaluate interindividual differences between hepatocyte preparations and their potential impact on chemical profiles.Cell morphology and integrity were evaluated using phase-contrast microscopy as an indicator of hepatocyte cell health (Tyson & Green, 1987). Cultures for each treatment group (i.e., media, vehicle [0.2% DMSO], positive control inducers [multiple concentrations], and the ToxCast chemicals [multiple concentrations]) were observed and cell morphology was assessed relative to vehicle control cultures at each harvest time point (0, 6, 24, or 48 h). […] Images were evaluated at the conclusion of the study to assess changes in cell integrity and account for the effects of chemical exposure on uncharacteristic changes in concentration-dependent gene expression profiles. The results from these determinations of apparent cytotoxicity were annotated (yes/no) alongside the corresponding qNPA data for reference.At the conclusion of each treatment period, hepatocyte cultures (96-well) were washed with 1 volume of HBSS, lysed by addition of 25 ul ArrayPlate lysis buffer (HTG, Tucson, AZ), and 70 ul/well of Denaturation Oil, denatured by incubation at 95C for 10 min, and frozen at approximately -70C until analysis by nuclease protection assay (qNPA) (Roberts et al., 2007). For qNPA analysis, cell lysates were thawed at 50C for approximately 30 min, qNPA probes were added, and samples were incubated at 95C for 10 min to begin the detection process by denaturing the target RNA, dissociating the duplexes and secondary structure hybridization. At the conclusion of the hybridization period, S1 nuclease reagent was added to each sample to digest all nonprotected nucleotides at 50C for 60-90 min. […]
SMILES,AC50,outcome
CCOP(=O)(OCC)Oc1nc(Cl)c(Cl)cc1Cl,7.26 µM (active),–
Cc1cnc(C2=NC(C)(C(C)C)C(=O)N2)c(C(=O)O)c1 (stereo not given),–,inactive
CC1(C)C(C=C(Cl)Cl)C1C(=O)OC(C#N)c1cccc(Oc2ccccc2)c1 (stereo not given),1.54 µM (active),–
Cc1ccc(N=CN(C)C=Nc2ccc(C)cc2C)c(C)c1,–,inactive
COc1cc(OC)nc(NC(=O)NS(=O)(=O)c2ncccc2OCC(F)(F)F)n1,–,inactive
COCC(=O)N(c1c(C)cccc1C)C(C)C(=O)OC (stereo not given),2.5 µM (active),–
COC(=O)NC(=S)Nc1ccccc1NC(=S)NC(=O)OC,4.73 µM (active),–
CS(=O)(=O)c1cc(C(F)(F)F)ccc1C(=O)c1cnoc1C1CC1,–,inactive
CC1(C)CON(Cc2ccccc2Cl)C1=O,3.31 µM (active),–
COP(=S)(OC)Oc1ccc([N+](=O)[O-])c(C)c1,1.46 µM (active),–
CCNP(=S)(OC)O/C(C)=C/C(=O)OC(C)C (stereo not given),0.84 µM (active),–
CCOP(=S)(OCC)Oc1nc(Cl)n(C(C)C)n1,0.511 µM (active),–
C=CCOC(=O)C(C)(C)OC(=O)c1cc(-n2c(=O)cc(C(F)(F)F)n(C)c2=O)ccc1Cl,0.32 µM (active),–
CC(C)Oc1cccc(NC(=O)c2ccccc2C(F)(F)F)c1,3.68 µM (active),–
CCCCC(O)(Cn1cncn1)c1ccc(Cl)cc1Cl (stereo not given),2.08 µM (active),–
C=C(C)CN(CC)c1c([N+](=O)[O-])cc(C(F)(F)F)cc1[N+](=O)[O-],–,inactive
CCC(C)n1c(=O)[nH]c(C)c(Br)c1=O (stereo not given),3.08 µM (active),–
CC(C)(C)C(=O)C(Oc1ccc(Cl)cc1)n1cncn1 (stereo not given),3.95 µM (active),–
COP(=S)(OC)SCn1nnc2ccccc2c1=O,0.448 µM (active),–
CCN(CC)c1nc(C)cc(OP(=S)(OC)OC)n1,1.59 µM (active),–

SMILES,AC50,outcome
Clc1cccc(C(Cl)(Cl)Cl)n1,1.9 µM (active),–
CC(C)Nc1nc(Cl)nc(NC(C)C)n1,2.47 µM (active),–
COC(=O)N(C(=O)N1CO[C@@]2(C(=O)OC)Cc3cc(Cl)ccc3C2=N1)c1ccc(OC(F)(F)F)cc1,2.09 µM (active),–
CCOc1cc(C(C)(C)C)ccc1C1COC(c2c(F)cccc2F)=N1 (stereo not given),4.69 µM (active),–
O=C(O)c1c(Cl)ccc2cc(Cl)cnc12,–,inactive
COc1cc(Cl)c(OC)cc1Cl,0.618 µM (active),–
CC1(C)CCC(=Cc2ccc(Cl)cc2)C1(O)Cn1cncn1 (stereo not given),1.97 µM (active),–
CC1(C)C(C(=O)OC(C#N)c2cccc(Oc3ccccc3)c2)C1(C)C (stereo not given),4.01 µM (active),–
CN=C=S,4.85 µM (active),–
CCCCOCN(C(=O)CCl)c1c(CC)cccc1CC,2.29 µM (active),–
CCCC(=NOCC)C1=C(O)CC(CC(C)SCC)CC1=O (stereo not given),–,inactive
CC(C)N1C(=O)N(c2ccccc2)CSC1=NC(C)(C)C,7.11 µM (active),–
Cc1c(COC(=O)[C@@H]2[C@H](/C=C(\Cl)C(F)(F)F)C2(C)C)cccc1-c1ccccc1,4.27 µM (active),–
CNC(=O)N(C)c1nnc(C(C)(C)C)s1,–,inactive
COC(=O)c1c(C(F)F)nc(C(F)(F)F)c(C2=NCCS2)c1CC(C)C,0.277 µM (active),–
Nc1c(Cl)c(F)nc(OCC(=O)O)c1Cl,–,inactive
CCOc1nc(F)cc2nc(S(=O)(=O)Nc3c(Cl)cccc3Cl)nn12,14.4 µM (active),–
CC(C)C1(C)N=C(c2ncccc2C(=O)O)NC1=O (stereo not given),0.00054 µM (active),–
N#CN=C1SCCN1Cc1ccc(Cl)nc1,–,inactive
OC(c1ccc(Cl)cc1)(c1ccc(Cl)cc1)C(Cl)(Cl)Cl,3.96 µM (active),–

# Reference: PubChem BioAssay (EPA / NIEHS)
